Screens as filed in PubChem.
Hits are enriched below; roughly 3.5% of the tested compounds scored in any of these assays.
GPR151 ag – activators of human GPR151, primary screen, cell-based, PathHunter beta-arrestin, luminescence; AID 1508602, 2020; PathHunter beta-arrestin GPR151 cells; activation, % at 11.2 µM; hit rate 1% among 650,000; G-protein coupled receptor 151 (Homo sapiens), Q8TDV0; in the data active means activation above about 4.9%;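 further: 0% = median of compound wells and 100% = cells with positive control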
MITF primary – MITF inhibitors, primary screen, biochemical, AlphaScreen, human | AlphaScreen MITF homodimerization, bead proximity signal | AID 1259374, 2018 | inhibition, % at 2.6 µM | hit rate 0.91% among 650,000; in the data active means inhibition above about 50%;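 further: 0% = vehicle wells with protein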
Target sequence (O75030 whole entry, looked up): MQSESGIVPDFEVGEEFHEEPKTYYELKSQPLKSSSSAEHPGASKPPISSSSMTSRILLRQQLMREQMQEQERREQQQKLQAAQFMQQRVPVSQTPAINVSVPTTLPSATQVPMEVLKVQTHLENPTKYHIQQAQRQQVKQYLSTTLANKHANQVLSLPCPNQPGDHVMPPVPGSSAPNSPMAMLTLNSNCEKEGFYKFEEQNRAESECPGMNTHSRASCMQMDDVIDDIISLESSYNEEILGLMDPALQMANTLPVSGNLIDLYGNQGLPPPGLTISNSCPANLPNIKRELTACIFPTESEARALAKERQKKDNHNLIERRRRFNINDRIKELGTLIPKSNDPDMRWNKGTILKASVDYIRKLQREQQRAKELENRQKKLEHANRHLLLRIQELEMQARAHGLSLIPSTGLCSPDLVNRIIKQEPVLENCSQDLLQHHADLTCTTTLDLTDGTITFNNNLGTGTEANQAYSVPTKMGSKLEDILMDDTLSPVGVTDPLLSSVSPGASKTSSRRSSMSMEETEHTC
FBW7 activator – FBW7 E3 ligase activators, primary screen, biochemical, AlphaScreen, human; F-box/WD repeat-containing protein 7 (Homo sapiens), Q969H0; AlphaScreen FBW7–phospho-cyclin E peptide binding, activator screen; normalized activity (activation), % at 26.1 µM; hit rate 0.13% among 650,000; AID 1259310, 2017; in the data active means normalized activity above about 1.9%;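 further: purified mutant Fbw7 with reduced substrate affinity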
TEAD-YAP block – TEAD-YAP interaction inhibition, primary screen, TEAD-YAP interaction inhibitor project, luminescence, HEK-TIYL cells | TEAD-Gal4/YAP UAS-luciferase luminescence | hit rate 1.4% among 640,000 | inhibition, % at 9.12 µM | AID 1259422, 2018; in the data active means inhibition above about 32%;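 further: 0% = median of test compound wells and 100% = reference inhibitor wells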
GPR151 confirm – GPR151 activators, triplicate retest, confirmation, cell-based, PathHunter beta-arrestin, luminescence; shares compounds with GPR151 ag; GPR151 PathHunter beta-arrestin cells, 90 min; % of EA-reagent control over plate median; activation, % at 11.2 µM; 6,700 tested, under 10 active;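 active means mean percent activation across replicates above the confirmation screen cutoff of 4.91%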
GPR119 ag – GPR119 activators in beta-arrestin cells, counter-screen for GPR151 activator project, cell-based, PathHunter beta-arrestin, luminescence, triplicate; shares compounds with GPR151 ag; 90 min; 0 = compound-well median, 100 = enzyme-acceptor control; activation, % at 11.2 µM; hit rate 0.3% among 6,700;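 active means mean percent activation in the counterscreen above 29.09%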;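 further: counterscreen on off-target GPR119 to flag nonselective hits from the GPR151 activator screen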
Starred values were filed as active, the others as inactive; x = no result shown; ! = a repeat was not active.

SMILES | GPR151 ag | MITF primary | FBW7 activator | TEAD-YAP block | GPR151 confirm | GPR119 ag
CN(CC(O)COc1ccc(F)cc1)C1CCCCC1 (centres undefined) | 3 | 9 | 0 | 3 | x | x
COc1cc([N+](=O)[O-])ccc1NC(=O)NCc1cccs1 | 5 | 18 | 0 | 7 | x | x
COc1ccc(-c2nc(NCCO)c3ncn(C4CCCCC4)c3n2)cc1 | 6.0* | 12 | 0 | -4 | 1 | -4
C=CCn1c(COc2cccc(C)c2C)n[nH]c1=S | 5.0* | 4 | 0 | 4 | 0 | 1
CCC(C)N(C)C(=O)c1cc2ccccc2c(-c2ccccc2Cl)n1 (centres undefined) | 5.4*! | 1 | 0 | -2 | 0 | 2
c1cncc(C(c2nnnn2C2CCCCC2)N2CCN3CCCC3C2)c1 (centres undefined) | -1 | 5 | 0 | -18 | x | x
Cc1cc(Br)ccc1OCC(=O)Nc1ccc(C(N)=O)cc1 | 0 | 5 | 0 | -2 | x | x
COc1cc(C)c(C(C)C)cc1S(=O)(=O)N1CCN(S(=O)(=O)c2cc(C(C)C)c(C)cc2OC)CC1 | -1 | -8 | 0 | 1 | x | x
Cc1ccc(NC(=O)c2cc(Cl)ccc2Cl)cc1Cl | 0 | 4 | 0 | 3 | x | x
C=CCNC(=O)COc1ccc(-c2ccc(C)cc2)cc1 | 1 | 3 | 0 | -30 | x | x
COc1ccc(C(=O)Nc2ccnn2C2CCN(C(=O)C3CCOC3)CC2)cc1 (centres undefined) | 5.8* | 5 | 0 | -8 | 1 | 0
COC(=O)COc1ccc(S(=O)(=O)Nc2ccc(Br)cc2F)cc1 | 1 | 3 | 0 | -11 | x | x
COc1ccc(CNc2c(-c3ccc(O)c(OC)c3)nc3cnccn23)cc1 | 0 | 7 | 0 | -17 | x | x
Cc1cc(C(C)(C)C)ccc1OCCCn1ccnc1 | 1 | 19 | 0 | 4 | x | x
Cc1ccccc1-c1cnnc(NCC2COCCO2)n1 (centres undefined) | 7.4* | 3 | 0 | -1 | 1 | 2
COc1ccc(CCNc2ncnc3c2nc(N2CCOCC2)n3C(C)C)cc1 | 1 | 3 | 0 | -13 | x | x
COCCOC(=O)C1=C(N)Oc2c(oc(CO)cc2=O)C1c1c(F)cccc1Cl (centres undefined) | 5.7* | -15 | 0 | 13 | 0 | 9
CCOc1cc(C(=O)N/N=C/c2cc(OC)c(O)c(OC)c2)cc(OCC)c1OCC | 0 | -8 | 0 | 0 | x | x
O=C(CN1CCC(N2CCCCC2)CC1)N(c1ccccc1)c1ccc(O)cc1 | 0 | 9 | 0 | -3 | x | x
O=C(NCCCN1CCCCCC1)C(c1ccccc1)C1CCCCC1 (centres undefined) | 5.3* | -9 | 0 | x | 0 | 1
O=C(CCS(=O)(=O)c1cc2c(cc1Cl)NC(=O)CO2)Nc1ccc(F)cc1F | 5.5* | 7 | 0 | -3 | -1 | -14
CC(C)(C)c1[nH]nc2c1C(c1ccsc1)C(C#N)=C(N)O2 (centres undefined) | 6.6* | 7 | 0 | 2 | 1 | 2
O=C1N2CN(C(c3ccccc3)c3ccccc3)CN=C2SC1(CO)CO | 7.7* | 17 | 0 | 5 | -1 | -6
N#Cc1c(N)nc2c(c1-c1ccsc1)CCCC2 | 5.0* | -11 | 0 | -1 | 0 | -2
COc1ccc(Br)cc1/C=N/NC(=O)CSc1ccccn1 | 7.0* | 10 | 1 | 1 | 0 | -13
SMILES | GPR151 ag | MITF primary | FBW7 activator | TEAD-YAP block | GPR151 confirm | GPR119 ag
Cc1sc2nc(C3CC3)n(C3CCN(C(=O)Cc4ccccc4F)CC3)c(=O)c2c1C | 0 | -2 | 0 | -1 | x | x
COC(=O)c1ccc(NC(=O)CSc2nc3c(c(=O)n2C)SCC3)cc1 | -1 | -2 | 0 | -1 | x | x
CC/C=C\C/C=C\C/C=C\CCCCCCCC(=O)OCC | -2 | -9 | x | x | x | x
CCN1CCN(c2ncnc3sc(C(=O)Nc4ccc(F)cc4)c(C)c23)CC1 | 5.2* | 3 | 0 | -1 | 0 | 6
CC1=C(C(=O)OCc2ccccc2)C(c2cccnc2)C(C#N)=C(N)O1 (centres undefined) | 0 | 3 | 0 | -8 | x | x
COc1cccc(CN2CCN(C(=O)c3cc(Br)cs3)CC2)c1 | 5.8* | -2 | 0 | -2 | 1 | 11
Cc1ccc(C2Nn3c(C)nnc3SC2C(=O)N2CCCCCC2)cc1 (centres undefined) | 6.4* | 10 | 1 | -8 | 0 | 7
Nc1ccccc1-c1nc2ccccc2[nH]c1=O | 5.9* | 4 | 0 | -55 | -2 | -16
CCOc1cc2[nH]c(=O)n(Cc3cccc(OC)c3)c(=O)c2cc1OCC | 8.5* | -3 | 0 | 5 | 0 | -8
COCCN(C(=O)c1ccco1)C(C(=O)NC1CCCC1)c1cccnc1 (centres undefined) | -1 | 6 | 0 | 4 | x | x
CC1=CC(C)(C)N(C(=O)Nc2ccc(Cl)cc2)c2ccc(C)cc21 | -1 | 7 | 0 | -11 | x | x
COc1cc(NC(=O)C2CCCCC2)c2ncccc2c1 | 5.3* | 5 | 0 | 5 | 0 | 6
COc1ccc(-c2nc(N3CCN(C)CC3)[nH]c(=O)c2C#N)cc1 | -1 | 4 | 0 | -2 | x | x
COc1ccc(C(=O)NCc2nnc(SCC(=O)c3ccccc3)n2C)cc1 | 6.5* | 13 | 0 | -6 | -1 | 1
CCNc1nc(NCc2nc3ccccc3[nH]2)c2ncn(-c3ccccc3)c2n1 | 2 | 8 | 0 | -1 | x | x
CC(c1ccccc1)N1C(=O)CC(Nc2ccc(N3CCOCC3)cc2)C1=O (centres undefined) | 7.2* | 8 | -1 | 1 | 0 | 13
CC(C)(O)C#Cc1ccc(C(=O)NC(Cc2c[nH]c3ccccc23)C(=O)O)cc1 (centres undefined) | 12* | -2 | 0 | -3 | 1 | 7
COc1ccc2c(CNCCC3=CCCCC3)c(C(=O)O)n(Cc3ccccc3F)c2c1 | 0 | 6 | 0 | 12 | x | x
CC(C)c1nnc(SCC(=O)NC(c2ccccc2)c2ccccc2)n1N | 6.3* | 0 | 0 | -8 | 0 | -7
Cc1ccc2ccc(C(Nc3ccccn3)c3cccnc3)c(O)c2n1 (centres undefined) | -1 | 1 | 0 | 10 | x | x
Cc1ccc(NC(=O)Cn2cnc3sc(C(=O)Nc4ccccc4)c(C)c3c2=O)cc1 | 8.9* | 6 | 1 | 11 | 0 | 2
CC(=O)Oc1cccc(/C=C2/C(=O)NN(c3ccc(C)c(C)c3)C2=O)c1 | 5.0* | 2 | 1 | -6 | -1 | -13
Cc1cc(C(=O)COC(=O)c2cccc(Br)c2)c(C)n1CC1CCCO1 (centres undefined) | -4 | 2 | 0 | -4 | x | x
O=C(CN1C(=O)C2C3c4ccccc4C(c4ccccc43)C2C1=O)Nc1cccc(C(F)(F)F)c1 (centres undefined) | 1 | 3 | 0 | 3 | x | x
